In PubChem BioAssay (Tox21):
Values joined by “and” are separate entries in the source; they are usually repeats but may differ in a detail not shown here. Equal entries are not always repeated. Inconclusive results are not listed. Entries that show only a call come without a potency. Some compounds were tested as several samples or in several runs, with calls that do not always agree. Active and inactive are the calls of the source. Calls come from the whole dose curve; as a rule, active = well fitted curve in the direction sought with a large enough effect in the repeat runs; inconclusive = weak or mixed curves; inactive = no such curve, though single readings can be large; an effect the other way counts as inactive or inconclusive.

experiment: A CellTox Green Cytotoxicity Assay to monitor cytotoxicity in HepG2 cells - 40 hour (AID 1224879); details: CellTox Green fluorescence; series mostly up to 76.8 µM; note: nearly all actives have a fitted effect of over 40% in size
Method in brief: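 First, HepG2 cells (600/well) mixed with reagent were plated; second, after 5 h at 37 C they received compounds via pintool; third, fluorescence was measured at 0 h through 40 h at 8 h intervals.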
Potency is the fitted concentration of half-maximal effect.

SMILES | Potency
O=C1CN(/N=C/c2ccc([N+](=O)[O-])o2)C(=O)N1 | inactive
CCCC(CCC)C(=O)O | inactive
CCCCC1C(=O)N(c2ccccc2)N(c2ccccc2)C1=O | inactive
OC(Cn1cncn1)(Cn1cncn1)c1ccc(F)cc1F | inactive
CCCNC(=O)NS(=O)(=O)c1ccc(Cl)cc1 | inactive
O=C(O)CS | inactive
O=NO | inactive
CC(O)C(=O)O (stereo unspecified) | inactive
Cn1cc[nH]c1=S | inactive
CCCCOC(=O)CC(CC(=O)OCCCC)(OC(C)=O)C(=O)OCCCC | inactive
CC(=O)OCC(COC(C)=O)OC(C)=O | inactive
O=C(O)c1cccc([N+](=O)[O-])c1 | inactive
Cc1noc(NS(=O)(=O)c2ccc(N)cc2)c1C | inactive
Nc1ccc(C(=O)O)cc1 | inactive
O=C(O)CCCCC(=O)O | inactive
CC1(C)[C@@H]2CC[C@@]1(C)C(=O)C2 | inactive
CCOc1ccc(NC(=O)CC(C)O)cc1 (stereo unspecified) | inactive
O=C1NC(=O)c2ccccc21 | inactive
C/C=C/c1ccc(OC)cc1 | inactive

SMILES | Potency
Cc1ccc(O)cc1 | inactive
c1ccc2[nH]ccc2c1 | 5.41 µM (active) and inactive
O=C(O)c1cc(N=Nc2ccc(S(=O)(=O)Nc3ccccn3)cc2)ccc1O | inactive
CC(C)[C@@H]1CC[C@@H](C)C[C@H]1O | inactive
CCCC(O)C(CC)CO (stereo unspecified) | inactive
Cn1c(=O)c2[nH]cnc2n(C)c1=O | inactive
CCCN(CCC)S(=O)(=O)c1ccc(C(=O)O)cc1 | inactive
Nc1ccc(O)c(C(=O)O)c1 | inactive
O=C(c1ccccc1)c1ccccc1 | inactive
O=C(C1CCCCC1)N1CC(=O)N2CCc3ccccc3C2C1 (stereo unspecified) | inactive
NC(=O)c1cnccn1 | inactive
CC(=O)Nc1nnc(S(N)(=O)=O)s1 | inactive
O=C(O)/C=C\C(=O)O | inactive
Cc1cc(=O)n(-c2ccccc2)n1C | inactive
O=C(c1ccccc1)C(O)c1ccccc1 (stereo unspecified) | inactive
NC(=O)c1ccccc1O | inactive
NS(=O)(=O)c1cc(C(=O)O)c(NCc2ccco2)cc1Cl | 19.6 µM (active) and inactive
CCC1(c2ccccc2)C(=O)NCNC1=O | inactive

experiment: qHTS RealTime-Glo MT Cell Viability Assay in HEK293 cells - 0 hour (AID 1224880); details: RealTime-Glo luminescence; series mostly up to 76.8 µM; note: nearly all actives have a fitted effect of over 45% in size
Method in brief: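 600 HEK293 cells per well, dispensed already mixed with RealTime-Glo MT reagents. Compound dosing came 5 h later. The same wells were read for luminescence at 0, 8, 16, 24, 32 and 40 h of exposure at 37 C.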

SMILES | Potency
O=C1CN(/N=C/c2ccc([N+](=O)[O-])o2)C(=O)N1 | inactive
CCCC(CCC)C(=O)O | inactive
CCCCC1C(=O)N(c2ccccc2)N(c2ccccc2)C1=O | inactive
OC(Cn1cncn1)(Cn1cncn1)c1ccc(F)cc1F | inactive
CCCNC(=O)NS(=O)(=O)c1ccc(Cl)cc1 | inactive
O=C(O)CS | inactive
O=NO | inactive
CC(O)C(=O)O (stereo unspecified) | inactive
Cn1cc[nH]c1=S | inactive
CCCCOC(=O)CC(CC(=O)OCCCC)(OC(C)=O)C(=O)OCCCC | inactive
CC(=O)OCC(COC(C)=O)OC(C)=O | inactive
O=C(O)c1cccc([N+](=O)[O-])c1 | inactive
Cc1noc(NS(=O)(=O)c2ccc(N)cc2)c1C | inactive
Nc1ccc(C(=O)O)cc1 | inactive
O=C(O)CCCCC(=O)O | inactive
CC1(C)[C@@H]2CC[C@@]1(C)C(=O)C2 | inactive
CCOc1ccc(NC(=O)CC(C)O)cc1 (stereo unspecified) | inactive
O=C1NC(=O)c2ccccc21 | inactive
C/C=C/c1ccc(OC)cc1 | inactive

SMILES | Potency
Cc1ccc(O)cc1 | inactive
c1ccc2[nH]ccc2c1 | inactive
O=C(O)c1cc(N=Nc2ccc(S(=O)(=O)Nc3ccccn3)cc2)ccc1O | 12.3 µM (active) and 19.5 µM (active) and 16.9 µM (active)
CC(C)[C@@H]1CC[C@@H](C)C[C@H]1O | inactive
CCCC(O)C(CC)CO (stereo unspecified) | inactive
Cn1c(=O)c2[nH]cnc2n(C)c1=O | inactive
CCCN(CCC)S(=O)(=O)c1ccc(C(=O)O)cc1 | inactive
Nc1ccc(O)c(C(=O)O)c1 | inactive
O=C(c1ccccc1)c1ccccc1 | inactive
O=C(C1CCCCC1)N1CC(=O)N2CCc3ccccc3C2C1 (stereo unspecified) | inactive
NC(=O)c1cnccn1 | inactive
CC(=O)Nc1nnc(S(N)(=O)=O)s1 | inactive
O=C(O)/C=C\C(=O)O | inactive
Cc1cc(=O)n(-c2ccccc2)n1C | inactive
O=C(c1ccccc1)C(O)c1ccccc1 (stereo unspecified) | inactive
NC(=O)c1ccccc1O | inactive
NS(=O)(=O)c1cc(C(=O)O)c(NCc2ccco2)cc1Cl | inactive
CCC1(c2ccccc2)C(=O)NCNC1=O | inactive

experiment: A CellTox Green Cytotoxicity Assay to monitor cytotoxicity in HEK293 cells - 32 hour (AID 1224881); details: CellTox Green fluorescence; series mostly up to 76.8 µM; note: nearly all actives have a fitted effect of over 40% in size
Method in brief: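 Dead-cell fluorescence measured kinetically: asymmetric cyanine dye, HEK293, 600 cells/well, 5 h settle, 23 nL cpd/DMSO, 37 C, reads 0–40 h every 8 h.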

SMILES | Potency
O=C1CN(/N=C/c2ccc([N+](=O)[O-])o2)C(=O)N1 | inactive
CCCC(CCC)C(=O)O | inactive
CCCCC1C(=O)N(c2ccccc2)N(c2ccccc2)C1=O | inactive
OC(Cn1cncn1)(Cn1cncn1)c1ccc(F)cc1F | inactive
CCCNC(=O)NS(=O)(=O)c1ccc(Cl)cc1 | inactive
O=C(O)CS | inactive
O=NO | inactive
CC(O)C(=O)O (stereo unspecified) | inactive
Cn1cc[nH]c1=S | inactive
CCCCOC(=O)CC(CC(=O)OCCCC)(OC(C)=O)C(=O)OCCCC | inactive
CC(=O)OCC(COC(C)=O)OC(C)=O | inactive
O=C(O)c1cccc([N+](=O)[O-])c1 | inactive
Cc1noc(NS(=O)(=O)c2ccc(N)cc2)c1C | inactive
Nc1ccc(C(=O)O)cc1 | inactive
O=C(O)CCCCC(=O)O | inactive
CC1(C)[C@@H]2CC[C@@]1(C)C(=O)C2 | inactive and 8.49 µM (active)
CCOc1ccc(NC(=O)CC(C)O)cc1 (stereo unspecified) | inactive
O=C1NC(=O)c2ccccc21 | inactive
C/C=C/c1ccc(OC)cc1 | inactive

SMILES | Potency
Cc1ccc(O)cc1 | inactive
c1ccc2[nH]ccc2c1 | 6.81 µM (active) and inactive
O=C(O)c1cc(N=Nc2ccc(S(=O)(=O)Nc3ccccn3)cc2)ccc1O | inactive
CC(C)[C@@H]1CC[C@@H](C)C[C@H]1O | inactive
CCCC(O)C(CC)CO (stereo unspecified) | inactive
Cn1c(=O)c2[nH]cnc2n(C)c1=O | inactive
CCCN(CCC)S(=O)(=O)c1ccc(C(=O)O)cc1 | inactive
Nc1ccc(O)c(C(=O)O)c1 | inactive
O=C(c1ccccc1)c1ccccc1 | inactive
O=C(C1CCCCC1)N1CC(=O)N2CCc3ccccc3C2C1 (stereo unspecified) | inactive
NC(=O)c1cnccn1 | inactive
CC(=O)Nc1nnc(S(N)(=O)=O)s1 | inactive
O=C(O)/C=C\C(=O)O | inactive
Cc1cc(=O)n(-c2ccccc2)n1C | 44.8 µM (active) and inactive
O=C(c1ccccc1)C(O)c1ccccc1 (stereo unspecified) | inactive
NC(=O)c1ccccc1O | inactive
NS(=O)(=O)c1cc(C(=O)O)c(NCc2ccco2)cc1Cl | inactive
CCC1(c2ccccc2)C(=O)NCNC1=O | inactive
